These results are taken from PubChem BioAssay (NCI).

SMILES strings stand for the structures. About 83,000 compounds went through this panel and 20% of them were active in at least one assay; those are over-represented in the sample as a whole.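 For each line, cells grew in 96-well plates with the test compound present at a single concentration for 48 hours.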 Unmarked numbers belong to inactive results. Calls of active or inactive are those of the source. How the source made its calls: active means growth percent below 10; inactive means the rest.

In this assay the test system is NCI-H322M lung. Briefly: NCI-60 one-dose screen, 48 h (100 = growth as untreated, 0 = no growth, -100 = all killed). As to conditions: 10 µM unless noted.
As for `COc1cc(-c2nn(-c3ccccc3)cc2-c2ccnc(NCCNS(=O)(=O)c3ccc(Cl)cc3)n2)ccc1Cl`, the growth was 68.8%.
With `COc1cccc(-c2nc3sccn3c2-c2ccnc(NCCNS(=O)(=O)c3cccc(Cl)c3)c2)c1` the figure was 80.8%.
Under `O=C1N=c2cc3c(cc2=C/C1=C/c1sc(=S)n(CCc2ccc(O)cc2)c1O)OCCO3` stands 95.9%; under `COc1ccc(OC)c2c1[nH]c(=O)c1c3ncccc3cn21`, 48.5%.
Under `O=S(=O)(Nc1cccc(Cl)c1)c1ccc(-c2cnc(C3CC3)o2)cc1` stands 48.1%; under `COc1ccc(NC(=O)CSc2nc(C)c(C(C)=O)n2-c2ccc(Cl)cc2)cc1`, 100%.
On to `Cc1cc(/C=C\c2ccc3ccccc3[n+]2C)c(O)c2ncccc12`, for which the growth was 8.71% (active).
With `CN(C)c1ccc(-c2ccc3[nH]c(=O)nc(-c4ccccc4)c3c2)cn1` the figure was 77.5%; with `O=C(c1ccccc1)N1N=C(c2ccccc2)CC1c1nnc2n(Cc3ccccc3)c(=O)c3c4c(sc3n12)CCCC4` (stereo not drawn), 89.4%; with `N#Cc1c(N)nc2c(C#N)c(NC(=O)c3ccccc3)nn2c1-c1ccccc1`, 94.7%.
For `COc1ccc(-c2nc3ccc4[nH]ncc4c3c3c2CCCC3)cc1B(O)O`, the growth was 63.4%.
Regarding `C(=N\Nc1ncc(-c2cc3cc4c(cc3o2)OCO4)s1)/c1ccco1`, the growth is 77.3%.
In the case of `Cn1c(-c2c(N)n(Cc3cccnc3)c3nc(C#N)c(C#N)nc23)nc2ccccc21`, the growth was 77%.
On to `C[n+]1cccc(CC(=O)NO)c1`, for which the growth was 97.2%.
Under `C=CCSc1nc2ccccc2cc1/C=N/O` stands 81.4%.
With `O=C(CCCCCCN1CC(=O)N2[C@@H](c3ccccc3Cl)c3[nH]c4ccccc4c3C[C@H]2C1=O)NO` the figure was 81.8%; with `CCCCCCCOc1c(OC)cc(C2CC(=O)Nc3c2c(C)nn3-c2nc3ccccc3[nH]2)cc1OC` (stereo not drawn), 2.06% (active); with `COC(=O)c1c2c(c[n+]([O-])c1C)C(=O)C=CC2=O`, 110%.
With `COc1cccc(-c2nn(-c3ccccc3)cc2-c2ccnc(NCCCNC(=O)Nc3ccc(Cl)c(Cl)c3)c2)c1` the figure was 24.3%; with `Cc1ccc(NS(=O)(=O)c2ccc3c(c2)C2OCCC2C(c2ccc(C(=O)C(C)C)cc2)N3)cc1C` (stereo not drawn), 82.2%; with `Cc1cc(NCc2cc(Nc3ccnc4cc(Cl)ccc34)ccc2F)nc(N2CCSCC2)n1`, 43.2%.
`O=C(/C=C/c1ccc(Cl)nc1)c1ccc(Cl)cc1Cl`: the growth is 99.8%.
For the molecule `CCN(CC)CCCC(C)Nc1c2ccc(Cl)cc2nc2ccc(O)cc12` (stereo not drawn), the growth was 38%.
With `CCCCCCCC/C=C\CCCCCCCCOc1ccccc1CC(=O)NCC[N+](C)(C)C` the figure was 96.6%; with `Cc1cc(NCc2cc(Nc3ccnc4cc(Cl)ccc34)ccc2F)nc(N2CCCC2)n1`, 30.6%.
Under `COc1ccc(C(=O)COc2ccc(/C=C3\Oc4ccccc4C3=O)cc2)cc1` stands 108%; under `Cn1c2c(c3ccc(Cl)c(Cl)c31)C(C#N)C1(CCNCC1)NC2=O` (stereo not drawn), 55.3%; under `N#Cc1c(-c2ccccn2)[nH]c(=S)[nH]c1=O`, 97%.
For `Oc1c(CN2CCCC2)cc(COCc2ccc(Br)cc2)c2cccnc12`, the growth was -5.34% (active).
With `COc1ccc(N2CCN(c3nc(-c4cc(OC)c(OC)c(OC)c4)nc4ccccc34)CC2)cc1` the figure was 91.4%.
With `Nc1n[nH]c(-c2cc(Cl)ccc2O)c1-c1ccccc1`, the growth is 82.9%.
With `Cc1ccc(-c2cc(-c3ccccc3C)[nH]c(=O)c2C#N)s1` the figure was 79.1%; with `O=C(COc1ccc(/C=C2\Oc3ccccc3C2=O)cc1)c1ccc(Cl)cc1`, 126%; with `O=C1CCC2=C3C4CCCCC4C(=O)C4CCCC(OC2C1)C34` (stereo not drawn), 18%.
Under `O=C(Nc1ccccc1Cl)Oc1ccc(-c2ccccc2)cc1` stands 114%.
With `N#C/C(=C\c1ccc(-c2ccccc2F)o1)c1nc(-c2ccco2)cs1` the figure was 94.1%; with `O=[N+]([O-])c1ccc(Sc2cccc[n+]2[O-])c2nonc12`, 104%.
With `COc1cccc(C(=O)NCCNc2cc(-c3cn(-c4ccccc4)nc3-c3cccc(OC)c3)ccn2)c1`, the growth was 92.6%.
